Experimental data published in PubChem BioAssay (NCATS).
Values joined by “and” are separate entries in the source; they are usually repeats but may differ in a detail not shown here. Identical values can stand only once. Inconclusive results are not listed. The source holds several records for some structures; these can differ, active in one and inactive in another. Active and inactive are the calls of the source. The call rests on the fitted dose curve; in most records, active means well fitted curve in the direction sought with a large enough effect; inconclusive means small, poorly fitted or top-dose-only effect, or another doubt; inactive means no such curve, though single readings can be large; an effect the other way counts as inactive or inconclusive.

What was measured:
[1] = target: Guanine nucleotide-binding protein G(i) subunit alpha-1 (Homo sapiens) (UniProt P63096); assay: qHTS Assay for Inhibitors of RGS12 GoLoco Motif Activity (Green Fluorophore) (AID 879);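 further: negative values mean loss of peptide binding seen as reduced polarization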
Procedure, shortened: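 A drop in FITC polarization marked displacement of the FITC-tagged RGS12 GoLoco peptide (10 nM) from Gαi1 (50 nM). Compounds were incubated 10 min at room temperature in Tris pH 7.5 buffer containing 150 mM NaCl, 0.1 mM GDP and 0.05% NP40; unlabeled peptide titration served as control.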

[2] = Confirmation and Secondary Assay for Modulators of Hemoglobin Beta Chain Splicing at IVS2 654 locus (AID 910);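 further: HeLa cells stably carrying EGFP split by mutant beta-globin IVS2-654 intron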
Procedure, shortened: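 HeLa cells stably expressing EGFP interrupted by β-globin IVS2-654 intron, seeded overnight in Opti-MEM/2% FCS, then treated 2 days at 37 °C. Restored splicing read as total peak GFP intensity per well by laser scanning cytometry (488 nm excitation, 500–520 nm emission); 500 nM antisense PNA as control.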

[3] = Confirmation and Secondary Assay for Modulators of Hemoglobin Beta Chain Splicing at IVS2 705 locus (AID 930);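 further: HeLa cells stably expressing the EGFP-705 splicing reporter; GFP fluorescence per well restored by corrected splicing of the IVS2-705 intron in EGFP; series mostly up to about 46 µM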
Procedure, shortened: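 Stable HeLa line with EGFP disrupted by mutant beta-globin intron 2 (705). Overnight attachment, then 2 days of compound at 37C, 5% CO2. Signal: peak GFP intensity summed over objects 5-250 µm.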

[4] = target: Muscarinic acetylcholine receptor M1 (Rattus norvegicus) (UniProt P08482); assay: qHTS Assay for Antagonists of Acetylcholine Muscarinic M1 Receptor: Measurement of IP-One Response (AID 944); further: nearly all actives have a fitted effect of over 75% in size; further: potency means the concentration at half of the fitted maximal effect
Procedure, shortened: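 Read-out: HTRF competition between d2-IP1 and Eu-cryptate anti-IP1 antibody, emission 620 and 665 nm. Stimulus was carbachol, EC80 (200 nM), for 30 min in M1-CHO cells (rat receptor), after 10 min compound pre-treatment.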

[5] = target: Pyruvate kinase (Leishmania mexicana) (UniProt Q27686); assay: qHTS Validation Assay for Inhibitors of Leishmania Mexicana Pyruvate Kinase (AID 945)
Procedure, shortened: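 Mutant LmPYK (E451W), 0.2 nM, plus 0.5 mM PEP and 0.1 mM ADP in 50 mM imidazole pH 7.2 containing 0.01% Tween 20 and 0.05% BSA. Incubated 1 h at room temperature; luminescence via PKLight, normalized to DMSO.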

[6] = target: Muscarinic acetylcholine receptor M1 (Rattus norvegicus) (UniProt P08482); assay: qHTS Assay for Antagonists of Acetylcholine Muscarinic M1 Receptor: Kinetic Measurement of Intracellular Calcium Response (AID 943); further: nearly all actives have a fitted effect of over 75% in size; further: potency means the concentration at half of the fitted maximal effect
Procedure, shortened: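 Read-out: peak over basal Fluo-4 fluorescence, kinetic at 1 Hz for 4 min after EC80 carbachol (100 nM final). Rat M1-CHO cells, dye loaded 1 h at 37C, compound added 10 min before agonist.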

[7] = target: Cytochrome P450 3A4 (Homo sapiens) (UniProt P08684); assay: qHTS Assay for Inhibitors and Substrates of Cytochrome P450 3A4 (AID 884); further: series mostly up to about 57 µM; nearly all actives have a fitted effect of over 50% in size
Procedure, shortened: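 Luminescent readout of luciferin produced by CYP3A4 (20 nM) dealkylation of Luciferin-PPXE, 25 uM (its KM). NADPH-driven reaction ran 60 min at RT after 10 min compound preincubation; data scaled to 57 uM ketoconazole as 100% inhibition.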

[8] = qHTS Assay for Identification of Small Molecule Agonists for Thrombopoietin (TPO) Signaling Pathway (AID 917)
Procedure, shortened: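 Human TPO receptor–transfected Ba/F3 cells (murine, IL-3-dependent) in IL-3-deficient medium; compounds plus TPO at EC50, 26 pM final; 24 hrs, 37 C; GpIIb-luciferase luminescence after 10 min RT detection.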

[9] = target: Cytochrome P450 2C9 (Homo sapiens) (UniProt P11712); assay: qHTS Assay for Inhibitors and Substrates of Cytochrome P450 2C9 (AID 883); further: nearly all actives have a fitted effect of over 60% in size; further: potency means the concentration at half of the fitted maximal effect
Procedure, shortened: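 10nM CYP2C9 + 100uM Luciferin-H (=KM), 25mM KPO4; cpd 10 min 37C; NADPH regen, 60 min 37C; stop/detect with P450 Glo-Buffer 20 min; luminescence. Norm. to 57uM sulphaphenazole as full inhibition.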

[10] = target: Cytochrome P450 2D6 (Homo sapiens) (UniProt P10635); assay: qHTS Assay for Inhibitors and Substrates of Cytochrome P450 2D6 (AID 891); further: nearly all actives have a fitted effect of over 60% in size; further: potency means the concentration at half of the fitted maximal effect
Procedure, shortened: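 Luminescent read-out of luciferin formed by 5 nM human CYP2D6 demethylating 30 uM Luciferin-ME EGE (Km level) over 60 min at room temperature after NADPH regeneration addition. Data normalized to full inhibition by 1.43 uM quinidine.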

[11] = target: Cytochrome P450 2C19 (Homo sapiens) (UniProt P33261); assay: qHTS Assay for Inhibitors and Substrates of Cytochrome P450 2C19 (AID 899); further: nearly all actives have a fitted effect of over 60% in size; further: potency means the concentration at half of the fitted maximal effect
Procedure, shortened: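 Luminescent read-out of luciferin formed from Luciferin-H EGE (10uM, equal to KM). Enzyme 5nM in 50mM KPO4; compound added, 10 min at 37C, then NADPH regenerating system for 60 min at 37C. Full inhibition defined by 57uM ketoconazole.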

[12] = target: Cytochrome P450 3A4 (Homo sapiens) (UniProt P08684); assay: qHTS Assay for Activators of Cytochrome P450 3A4 (AID 885); further: nearly all actives have a fitted effect of over 65% in size; further: potency means the concentration at half of the fitted maximal effect
Procedure, shortened: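 Luminescent readout of luciferin formed from 25 uM Luciferin-PPXE (KM level) by 20 nM CYP3A4 in 200 mM KPO4, with 60 min NADPH-driven reaction at room temperature after 10 min compound exposure. Ketoconazole (57 uM) defined 100% inhibition.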

Measured: Potency

Chain of Cytochrome P450 2D6 (Homo sapiens) (P10635 whole entry, looked up): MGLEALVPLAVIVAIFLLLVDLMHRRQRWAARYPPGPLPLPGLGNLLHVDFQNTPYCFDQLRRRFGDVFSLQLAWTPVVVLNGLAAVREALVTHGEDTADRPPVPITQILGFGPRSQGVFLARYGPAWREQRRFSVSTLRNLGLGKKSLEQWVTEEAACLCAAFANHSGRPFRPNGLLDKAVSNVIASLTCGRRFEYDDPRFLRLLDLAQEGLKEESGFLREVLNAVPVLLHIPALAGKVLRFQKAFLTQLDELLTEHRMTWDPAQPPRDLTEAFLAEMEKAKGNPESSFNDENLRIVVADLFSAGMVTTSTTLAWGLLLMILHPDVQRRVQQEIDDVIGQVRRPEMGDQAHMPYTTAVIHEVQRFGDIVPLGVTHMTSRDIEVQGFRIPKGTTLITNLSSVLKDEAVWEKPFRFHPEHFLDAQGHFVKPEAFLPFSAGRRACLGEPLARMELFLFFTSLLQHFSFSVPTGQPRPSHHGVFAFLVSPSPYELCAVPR
Chain of Cytochrome P450 3A4 (Homo sapiens) (P08684 whole entry, looked up): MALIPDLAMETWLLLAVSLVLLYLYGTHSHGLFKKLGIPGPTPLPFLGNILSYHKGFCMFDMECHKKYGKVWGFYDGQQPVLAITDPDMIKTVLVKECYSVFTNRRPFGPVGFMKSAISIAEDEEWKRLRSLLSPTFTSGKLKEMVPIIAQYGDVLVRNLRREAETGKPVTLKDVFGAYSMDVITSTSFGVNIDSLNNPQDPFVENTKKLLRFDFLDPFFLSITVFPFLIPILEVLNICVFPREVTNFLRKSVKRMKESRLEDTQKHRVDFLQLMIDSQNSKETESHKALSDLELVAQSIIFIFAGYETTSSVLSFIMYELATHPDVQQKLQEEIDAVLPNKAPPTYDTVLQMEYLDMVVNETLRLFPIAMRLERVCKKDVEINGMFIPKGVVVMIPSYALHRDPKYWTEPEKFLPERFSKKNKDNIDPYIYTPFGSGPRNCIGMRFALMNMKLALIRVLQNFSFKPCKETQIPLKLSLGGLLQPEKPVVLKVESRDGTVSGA
Chain of Guanine nucleotide-binding protein G(i) subunit alpha-1 (Homo sapiens) (P63096 whole entry, looked up): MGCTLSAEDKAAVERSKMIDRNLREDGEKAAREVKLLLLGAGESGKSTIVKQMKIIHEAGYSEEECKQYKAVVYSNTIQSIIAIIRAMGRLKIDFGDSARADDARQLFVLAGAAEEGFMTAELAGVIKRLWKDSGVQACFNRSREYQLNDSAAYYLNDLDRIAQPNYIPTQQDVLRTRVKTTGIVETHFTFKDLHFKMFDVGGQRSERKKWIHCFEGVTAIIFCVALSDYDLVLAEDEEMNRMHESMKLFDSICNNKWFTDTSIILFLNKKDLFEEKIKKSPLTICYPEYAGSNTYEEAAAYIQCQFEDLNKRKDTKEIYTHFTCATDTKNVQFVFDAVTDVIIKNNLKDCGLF
Chain of Muscarinic acetylcholine receptor M1 (Rattus norvegicus) (P08482 whole entry, looked up): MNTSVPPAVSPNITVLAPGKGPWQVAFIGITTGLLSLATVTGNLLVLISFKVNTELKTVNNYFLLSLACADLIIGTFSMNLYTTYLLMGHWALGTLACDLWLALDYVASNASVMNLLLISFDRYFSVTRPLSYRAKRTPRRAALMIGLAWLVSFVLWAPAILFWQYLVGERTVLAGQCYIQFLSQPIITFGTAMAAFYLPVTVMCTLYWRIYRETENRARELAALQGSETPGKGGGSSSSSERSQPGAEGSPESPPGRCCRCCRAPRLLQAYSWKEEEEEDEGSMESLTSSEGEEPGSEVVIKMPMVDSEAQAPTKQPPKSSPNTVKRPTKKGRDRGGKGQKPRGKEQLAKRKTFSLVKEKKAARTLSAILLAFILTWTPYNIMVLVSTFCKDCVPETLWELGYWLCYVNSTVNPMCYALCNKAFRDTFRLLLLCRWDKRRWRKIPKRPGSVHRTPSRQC
Chain of Pyruvate kinase (Leishmania mexicana) (Q27686 2-499 E452W): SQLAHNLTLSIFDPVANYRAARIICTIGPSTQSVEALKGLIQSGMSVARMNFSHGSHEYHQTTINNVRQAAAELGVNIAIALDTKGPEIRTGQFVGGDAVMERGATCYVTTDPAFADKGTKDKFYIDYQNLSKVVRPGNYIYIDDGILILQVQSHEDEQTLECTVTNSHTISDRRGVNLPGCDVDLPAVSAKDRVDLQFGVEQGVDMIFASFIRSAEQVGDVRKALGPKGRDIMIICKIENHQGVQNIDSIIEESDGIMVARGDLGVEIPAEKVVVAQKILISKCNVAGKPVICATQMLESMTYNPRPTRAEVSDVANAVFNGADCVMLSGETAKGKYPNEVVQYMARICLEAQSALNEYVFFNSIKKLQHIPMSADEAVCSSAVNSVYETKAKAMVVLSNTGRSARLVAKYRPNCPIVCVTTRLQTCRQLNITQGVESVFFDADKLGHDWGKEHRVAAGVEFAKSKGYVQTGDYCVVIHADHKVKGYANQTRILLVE
Chain of Cytochrome P450 2C9 (Homo sapiens) (P11712 whole entry, looked up): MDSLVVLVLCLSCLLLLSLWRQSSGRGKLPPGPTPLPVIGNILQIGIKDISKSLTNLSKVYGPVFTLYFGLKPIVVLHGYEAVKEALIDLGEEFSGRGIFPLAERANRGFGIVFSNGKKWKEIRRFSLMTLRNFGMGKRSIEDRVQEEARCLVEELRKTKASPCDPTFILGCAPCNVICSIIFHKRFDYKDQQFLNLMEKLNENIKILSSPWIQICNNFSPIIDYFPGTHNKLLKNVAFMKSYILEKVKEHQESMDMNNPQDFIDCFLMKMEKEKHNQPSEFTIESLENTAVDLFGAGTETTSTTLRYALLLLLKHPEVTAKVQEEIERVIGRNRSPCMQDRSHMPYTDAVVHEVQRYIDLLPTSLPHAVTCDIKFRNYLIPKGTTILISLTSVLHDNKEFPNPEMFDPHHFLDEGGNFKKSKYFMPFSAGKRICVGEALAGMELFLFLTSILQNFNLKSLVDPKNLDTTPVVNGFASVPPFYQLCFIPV
Chain of Cytochrome P450 2C19 (Homo sapiens) (P33261 whole entry, looked up): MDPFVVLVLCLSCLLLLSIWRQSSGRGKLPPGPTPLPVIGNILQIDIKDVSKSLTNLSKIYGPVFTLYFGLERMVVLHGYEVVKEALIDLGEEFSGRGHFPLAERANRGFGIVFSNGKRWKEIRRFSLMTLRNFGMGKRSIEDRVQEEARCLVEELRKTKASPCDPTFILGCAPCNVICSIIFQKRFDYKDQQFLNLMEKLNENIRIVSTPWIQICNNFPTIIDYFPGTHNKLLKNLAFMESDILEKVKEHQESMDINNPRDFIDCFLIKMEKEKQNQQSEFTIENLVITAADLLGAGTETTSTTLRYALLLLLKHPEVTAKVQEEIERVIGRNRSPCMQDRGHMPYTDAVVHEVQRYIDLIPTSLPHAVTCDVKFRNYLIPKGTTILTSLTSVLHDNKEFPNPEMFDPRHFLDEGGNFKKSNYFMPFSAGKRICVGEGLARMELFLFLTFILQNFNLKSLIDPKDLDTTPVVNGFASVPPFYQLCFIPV

Cc1ccc(S(=O)(=O)NC(=O)NN2CCCCCC2)cc1
inactive: [1] | [2] | [3] | [4] | [5]

O=C(O)CN(CCN(CC(=O)O)CC(=O)O)CCN(CC(=O)O)CC(=O)O
inactive: [1] | [6] | [4]

CCCCNc1ccc(C(=O)OCCN(C)C)cc1
inactive: [1] | [2] | [3]

CC[N+](C)(C)c1cccc(O)c1
inactive: [7] | [2] | [8] | [3]

CC(=O)OC(C)C[N+](C)(C)C (stereo not drawn)
inactive: [7] | [2] | [3]

O=C(O)CN(CCOCCOCCN(CC(=O)O)CC(=O)O)CC(=O)O
inactive: [1] | [6] | [4] | [5]

Cc1scc2c1N(C(=O)CN1CCN(C)CC1)c1ccccc1NC2=O
inactive and 3.98 µM (active): [11]
active: [9] 2.51 µM | [10] 5010 nM | [6] 31.6 nM | [4] 28.2 nM
inactive: [7] | [2] | [3]

CC(=O)Oc1cc(C(C)C)c(OCCN(C)C)cc1C
active: [4] 12600 nM
inactive: [1]

CN/C(=C\[N+](=O)[O-])NCCSCc1ccc(CN(C)C)o1
inactive: [1] | [2] | [8] | [3] | [4]

C(=C\c1ccccc1)/CN1CCN(C(c2ccccc2)c2ccccc2)CC1
inactive: [1] | [5]

Brc1c(NC2=NCCN2)ccc2nccnc12
inactive: [9] | [12] | [11] | [5]

Nc1c2c(nc3ccccc13)CCCC2O (stereo not drawn)
inactive: [7] | [2] | [3]

CN(C)CCCN1c2ccccc2Sc2ccccc21
inactive: [1] | [2] | [3] | [5]

CC(C)(Oc1ccc(CCNC(=O)c2ccc(Cl)cc2)cc1)C(=O)O
inactive: [7] | [2] | [3]

CN(C)C(=O)Oc1cccc([N+](C)(C)C)c1
inactive: [7] | [2] | [8] | [3] | [5]

CCn1nc(C(=O)O)c(=O)c2cc3c(cc21)OCO3
inactive: [1] | [2] | [3]

Fc1ccc(C(c2ccc(F)cc2)N2CCN(C/C=C/c3ccccc3)CC2)cc1
inactive: [7] | [2] | [3]

Cc1ccc(Cl)c(Nc2ccccc2C(=O)O)c1Cl
inactive: [7] | [2] | [8] | [3] | [5]
active: [9] 7.94 µM and 1.26 µM | [12] 20 µM and 12.6 µM and 25.1 µM

NC(N)=NC(=O)Cc1c(Cl)cccc1Cl
inactive: [9] | [12] | [4] | [5]
active: [10] 126 nM | [11] 251 nM

C=CCc1ccccc1OCC(O)CNC(C)C (stereo not drawn)
inactive: [7] | [2] | [3]

CCO/C([O-])=N/c1c[n+](N2CCOCC2)no1
inactive: [9] | [12] | [10] | [11] | [2] | [8] | [3] | [6]
